The record followed here is PubChem BioAssay AID686940 (The Scripps Research Institute Molecular Screening Center, 2013).

About 2,600 (0.7%) of roughly 370,000 compounds were called active. The sample as a whole holds a higher share of actives than the screen did. Values without a mark were called inactive.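 Rule for the calls: active = inhibition above a per-plate cutoff, mean inhibition of test wells between control levels plus 3 SD (cut at about 38% in these data); inactive = the rest.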

This experiment deals with COUP transcription factor 2 (Homo sapiens) (UniProt P24468). Description: COUP-TFII reporter suppression in human cells – cell-based, luciferase reporter, HEK293T, luminescence, primary screen (AID 686940).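 Note: cells cotransfected with COUP-TFII expression vector driving the NGFI-A reporter; 0% = median of COUP-TF2 test wells and 100% = reporter-only cells.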 The note with it: HEK293T NGFI-A luciferase reporter, at 8.6 µM, stronger effect = higher value.
Chain of COUP transcription factor 2 (Homo sapiens) (P24468 whole entry, looked up): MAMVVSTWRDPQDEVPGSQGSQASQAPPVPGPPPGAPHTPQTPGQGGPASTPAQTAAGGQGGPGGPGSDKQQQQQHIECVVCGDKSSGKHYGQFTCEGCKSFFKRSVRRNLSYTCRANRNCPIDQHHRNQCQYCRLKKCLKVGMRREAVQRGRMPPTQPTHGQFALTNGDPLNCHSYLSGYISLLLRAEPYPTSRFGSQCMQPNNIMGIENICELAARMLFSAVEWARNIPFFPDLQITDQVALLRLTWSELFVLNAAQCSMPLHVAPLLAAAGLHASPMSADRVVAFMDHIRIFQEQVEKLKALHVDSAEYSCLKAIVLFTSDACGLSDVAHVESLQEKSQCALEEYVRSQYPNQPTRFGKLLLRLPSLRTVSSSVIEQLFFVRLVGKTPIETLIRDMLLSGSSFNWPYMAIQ
One may read the inhibition as the relative decrease from the control value, in per cent. `CC1=CC(=Cc2sc3ccccc3[n+]2C)C=C(C)O1`: the inhibition was 71.6% (active).

`c1ccc(C(CN2CCCCC2)c2ccccc2)cc1`: the inhibition was 5.82%.

With `COP(=O)(Sc1ccccc1)C(Cc1ccccc1)NC(=O)OCc1ccccc1` (stereo not given), the inhibition was -13.2%.

Consider `O=c1c2ccccc2nc(CBr)n1-c1ccc(Cl)cc1`, for which the inhibition is 6.6%. For the compound `Cc1ccc(P(=S)(c2ccc(C)o2)N2CCOCC2)o1`, the inhibition was -6.39%. In the case of `CCC(C)NC1(c2ccccc2)CCCCC1` (stereo not given) it was 6.15%; in that of `Clc1ccc([C@@H]2CC3CCC2N3)cn1` (stereo not given in full), -1.27%. In the case of `CO[C@H]([C@H](C)/C=C/N(C)C=O)[C@@H](C)C(=O)CC[C@H](C)[C@H](O)[C@H](C)[C@H]1OC(=O)/C=C/C(C)=C/[C@H](O)[C@H](OC)C[C@@H]2C=CC[C@@H](C[C@H](OC)[C@@]3(CO3)[C@@H](OC)C[C@@H](OC)[C@@H]1C)O2`, the inhibition is -21.1%. For `COC1C(O)C(C)OC(OC2CCC3(C=O)C(CCC4C3CCC3(C)C(C5=CC(=O)OC5)CCC43O)C2)C1O` (stereo not given) the value was 78.5% (active).

Consider `Cc1cc(N2CCNC[C@@H]2C)ccc1N1CC[C@H](O)C1`, for which the inhibition was 14.6%. Turning to `C[C@]12CC[C@H](O)C[C@H]1CC[C@@H]1C2CC[C@]2(C)[C@@H](C3=CC(=O)OC3)[C@@H](O)C[C@]12O` (stereo not given in full), the inhibition is 44.1% (active). Consider `CCC/C(=N\O)c1c[nH]c2ccccc12`, for which the inhibition was -11.3%. In the case of `COC(=O)C1=C(c2ccc(-c3ccccc3)c(F)c2)C[C@@H]2CC[C@H]1N2C(=O)NCc1ccc(F)cc1`, the inhibition was 9.38%. Regarding `CCOc1ccc(-c2cc(C)[n+](CCN(CC)CC)c(-c3ccc(OCC)cc3)c2)cc1`, the inhibition was 65.8% (active).

Take `NCCc1ccc(S(=O)(=O)F)cc1`: the inhibition was 18.9%. In the case of `O=C(C1CC(=O)N(C2CCCC2)C1)N1CCC2(CC1)OCCO2` (stereo not given) it was -6.43%. In the case of `CCN(CC)C(=O)[C@@H]1C=C2c3cccc4[nH]c(Br)c(c34)C[C@H]2N(C)C1` it was 14.9%. `CC(=C1C(=O)c2ccccc2C1=O)N1CCN(CCN=Cc2c(O)n(C)c(=O)n(C)c2=O)CC1`: the inhibition is 13.2%. With `Cc1ccccc1CCC[C@@H](CC1CCCCC1)CN(C)C(=O)Oc1ccccc1`, the inhibition is 0.63%. For `COc1ccc2c(c1)[C@@]13CCCCC1[C@@H](C2)NCC3` (stereo not given in full) the value was -12.9%; for `CC(C)Oc1cccc(C(=O)C2CCCN(C3CCOCC3)C2)c1` (stereo not given), -4.53%; for `COc1cc(OC)cc(C(=O)NCCN2CCC3(CC2)C(=O)NCN3c2ccccc2)c1`, 0.55%. For `CCC(C)(O)C(=O)OC1C(=O)OC2CC3C(C)=CC(=O)C(O)C3(C)C3C4(O)OCC23C1C(C)C4O` (stereo not given) the value was 89.2% (active); for `O=C(NCC1=C(c2ccc3ccccc3c2)C[C@@H]2CC[C@H]1N2Cc1ccco1)c1cccs1`, -9.66%; for `O=S(=O)(c1ccccc1)N1CCC2CCNC2C1` (stereo not given), 12.5%. On to `Brc1ccc2c(c1)CNCc1cnnn1-2`, for which the inhibition was -8.52%. On to `Cc1cccc(NC(=O)OC2CN3CCC2CC3)c1` (stereo not given), for which the inhibition was -3.61%. In the case of `CCCCCCCCCCCCn1ccc(=N)cc1` it was 81.1% (active). For the compound `CC(=NC1CCN(Cc2ccccc2)CC1)c1c(O)n(C)c(=O)n(C)c1=O`, the inhibition was -7.27%. For `CS(=O)(=O)N1CCC2CCNC2C1` (stereo not given) the value was 8.62%.
